# Assay results reported in PubChem BioAssay (Tox21).
# Values joined by “and” are separate entries in the source; they are usually repeats but may differ in a detail not shown here. Equal entries are not always repeated. Records with an inconclusive call do not appear. A call without a number means that no potency is given here. More than one record can exist for a structure, and the calls need not agree. Active and inactive are the calls of the source. Calls come from the whole dose curve; as a rule, active = well fitted curve in the direction sought with a large enough effect in the repeat runs; inconclusive = weak or mixed curves; inactive = no such curve, though single readings can be large; an effect the other way counts as inactive or inconclusive.
# What was measured:
# [1] = qHTS RealTime-Glo MT Cell Viability Assay in HepG2 cells - 8 hour (AID 1224873); note: nearly all actives have a fitted effect of over 55% in size
# Summary of the method: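 Real-time viability: cells seeded at 600 per well together with NanoLuc and cell-permeant prosubstrate, compounds added after 5 h incubation. Luminescence tracked at 0, 8, 16, 24, 32 and 40 h of exposure.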
# [2] = qHTS RealTime-Glo MT Cell Viability Assay in HEK293 cells - 40 hour (AID 1224874); conditions: RealTime-Glo luminescence; max response: stronger effect = lower value; note: nearly all actives have a fitted effect of over 50% in size; note: potency is the fitted concentration of half-maximal effect
# Summary of the method: (§1)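 Luminescence, which tracks viable cell number through reduction of the prosubstrate to a NanoLuc substrate, was read over continuous 37 C culture. Cells (600/well) were premixed with reagent and rested 5 h before 23 nL of compound in DMSO was pinned.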
# [3] = A CellTox Green Cytotoxicity Assay to monitor cytotoxicity in HEK293 cells - 24 hour (AID 1224875); note: nearly all actives have a fitted effect of over 45% in size; note: potency is the fitted concentration of half-maximal effect; for activity change: series mostly up to about 77 µM
# Summary of the method: (§2)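 Fluorescence from a DNA-binding dye excluded by viable cells was measured repeatedly in the same HEK293 wells (600 cells/well) during continuous compound exposure at 37 C. Each assay gives one read point: 0, 8, 16, 24, 32 or 40 h.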
# [4] = A CellTox Green Cytotoxicity Assay to monitor cytotoxicity in HepG2 cells - 16 hour (AID 1224876); note: nearly all actives have a fitted effect of over 45% in size; note: potency is the fitted concentration of half-maximal effect
# Summary of the method: (§3)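 Real-time cytotoxicity: fluorescence of a cell-impermeant cyanine dye binding DNA of dead HepG2 cells, measured repeatedly (0–40 h) during compound exposure at 37 C. Cells seeded 600/well with reagent, dosed after 5 h.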
# [5] = qHTS RealTime-Glo MT Cell Viability Assay in HepG2 cells - 32 hour (AID 1224877); note: nearly all actives have a fitted effect of over 55% in size
# Summary of the method: (§4)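 Compound treatment began 5 h after plating HepG2 cells (600/well) with NanoLuc luciferase and prosubstrate. Plates stayed at 37 C for 40 h; luminescence was captured at six time points, 0 h through 40 h.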
# [6] = A CellTox Green Cytotoxicity Assay to monitor cytotoxicity in HepG2 cells - 24 hour (AID 1224878); note: nearly all actives have a fitted effect of over 45% in size; note: potency is the fitted concentration of half-maximal effect
# Summary of the method: as §3
# [7] = A CellTox Green Cytotoxicity Assay to monitor cytotoxicity in HepG2 cells - 40 hour (AID 1224879); note: nearly all actives have a fitted effect of over 40% in size; note: potency is the fitted concentration of half-maximal effect
# Summary of the method: as §3
# [8] = qHTS RealTime-Glo MT Cell Viability Assay in HEK293 cells - 0 hour (AID 1224880); note: nearly all actives have a fitted effect of over 45% in size; note: potency is the fitted concentration of half-maximal effect; for activity change, negative = cytotoxicity: top concentration of the series differs between compounds
# Summary of the method: as §1
# [9] = A CellTox Green Cytotoxicity Assay to monitor cytotoxicity in HEK293 cells - 32 hour (AID 1224881); note: nearly all actives have a fitted effect of over 40% in size; note: potency is the fitted concentration of half-maximal effect
# Summary of the method: as §2
# [10] = A CellTox Green Cytotoxicity Assay to monitor cytotoxicity in HepG2 cells - 0 hour (AID 1224882); note: nearly all actives have a fitted effect of over 35% in size
# Summary of the method: as §3
# [11] = A CellTox Green Cytotoxicity Assay to monitor cytotoxicity in HepG2 cells - 32 hour (AID 1224883); note: nearly all actives have a fitted effect of over 50% in size; note: potency is the fitted concentration of half-maximal effect
# Summary of the method: as §3
# [12] = A CellTox Green Cytotoxicity Assay to monitor cytotoxicity in HEK293 cells - 8 hour (AID 1224884); note: nearly all actives have a fitted effect of over 35% in size
# Summary of the method: as §2
# [13] = qHTS RealTime-Glo MT Cell Viability Assay in HepG2 cells - 16 hour (AID 1224885); note: nearly all actives have a fitted effect of over 50% in size
# Summary of the method: as §4
# [14] = qHTS RealTime-Glo MT Cell Viability Assay in HEK293 cells - 24 hour (AID 1224886); note: nearly all actives have a fitted effect of over 50% in size; note: potency is the fitted concentration of half-maximal effect; for activity change, negative = cytotoxicity: top concentration of the series differs between compounds
# Summary of the method: (§5)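 Quantitative high-throughput screen of the Tox21 10K library in HEK293: cells and RealTime-Glo reagents plated together, compound added at 5 h, luminescence monitored through 40 h at 37 C.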
# [15] = qHTS RealTime-Glo MT Cell Viability Assay in HEK293 cells - 8 hour (AID 1224887); note: nearly all actives have a fitted effect of over 50% in size; note: potency is the fitted concentration of half-maximal effect; for activity change, negative = cytotoxicity: top concentration of the series differs between compounds
# Summary of the method: as §1
# [16] = A CellTox Green Cytotoxicity Assay to monitor cytotoxicity in HEK293 cells - 16 hour (AID 1224888); note: nearly all actives have a fitted effect of over 35% in size; note: potency is the fitted concentration of half-maximal effect
# Summary of the method: as §2
# [17] = qHTS RealTime-Glo MT Cell Viability Assay in HepG2 cells - 0 hour (AID 1224889); note: nearly all actives have a fitted effect of over 50% in size
# Summary of the method: as §4
# [18] = A CellTox Green Cytotoxicity Assay to monitor cytotoxicity in HepG2 cells - 8 hour (AID 1224890); note: nearly all actives have a fitted effect of over 45% in size; note: potency is the fitted concentration of half-maximal effect
# Summary of the method: as §3
# [19] = qHTS assay to identify small molecule antagonists of the estrogen receptor alpha (ER-alpha) signaling pathway using the BG1 cell line in the presence of 0.1 nM 17-beta-estradiol - cell viability counter screen (AID 1259241); note: nearly all actives have a fitted effect of over 40% in size; note: potency is the fitted concentration of half-maximal effect
# Summary of the method: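 CellTiter-Fluor read (30 min, 37C) on ER-alpha/ERE-luc VM7Luc4E2 cells; 22 hr compound treatment; agonist 0.1 nM E2 final; same-well multiplex.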
# [20] = qHTS RealTime-Glo MT Cell Viability Assay in HEK293 cells - 16 hour (AID 1224872); note: nearly all actives have a fitted effect of over 50% in size; note: potency is the fitted concentration of half-maximal effect; for activity change, negative = cytotoxicity: top concentration of the series differs between compounds
# Summary of the method: as §5
smiles,measurement,setting,value
CCCCCCCOC(=O)c1ccc(O)cc1,Potency,[1],inactive
same,Potency,[2],24.6 µM (active) and 19.5 µM (active)
same,Potency,[3],inactive
same,Potency,[4],inactive and 38.9 µM (active)
same,Potency,[5],inactive
same,Potency,[6],24.5 µM (active)
same,Potency,[7],24.5 µM (active)
same,Potency,[8],inactive
same,Potency,[9],inactive
same,Potency,[10],inactive
same,Potency,[11],24.5 µM (active)
same,Potency,[12],inactive
same,Potency,[13],inactive
same,Potency,[14],24.6 µM (active) and 21.9 µM (active)
same,Potency,[15],21.9 µM (active)
same,Potency,[16],inactive
same,Potency,[17],inactive
same,Potency,[18],inactive and 38.9 µM (active)
same,Potency,[19],inactive
CCC(C)(C)c1cc(O)c(C(C)(C)CC)cc1O,Potency,[20],21.9 µM (active)
same,Potency,[2],34.7 µM (active)
same,Potency,[4],inactive
same,Potency,[7],49 µM (active)
same,Potency,[8],inactive
same,Potency,[10],inactive
same,Potency,[11],49 µM (active)
same,Potency,[12],inactive
same,Potency,[14],21.9 µM (active)
same,Potency,[15],21.9 µM (active)
same,Potency,[17],inactive
same,Potency,[18],inactive
same,Potency,[19],inactive
O=C(O)CCn1c2c(c3ccccc31)C[C@H](NS(=O)(=O)c1ccc(F)cc1)CC2,Potency,[1],inactive
same,max response,[2],8.69% (inactive)
same,Potency,[3],inactive
same,Potency,[4],inactive
same,Potency,[5],inactive
same,Potency,[6],inactive
same,Potency,[7],inactive
same,Potency,[8],inactive
same,Potency,[9],inactive
same,Potency,[10],inactive
same,Potency,[11],inactive
same,Potency,[12],inactive
same,Potency,[13],inactive
same,Potency,[14],inactive
same,Potency,[15],inactive
same,Potency,[16],inactive
same,Potency,[17],inactive
same,Potency,[18],inactive
same,Potency,[19],inactive
CN(C)c1ccc(N=NS(=O)(=O)O)cc1,Potency,[20],14.5 µM (active)
same,max response,[2],-17.2% (inactive)
same,Potency,[3],inactive
same,Potency,[4],inactive
same,Potency,[5],inactive
same,Potency,[6],inactive
same,Potency,[7],inactive
same,Potency,[8],inactive
same,Potency,[9],inactive
same,Potency,[10],inactive
same,Potency,[12],inactive
same,Potency,[15],34.5 µM (active)
same,Potency,[16],inactive
same,Potency,[18],inactive
COc1cc(C(C)C)c2c(c1)S(=O)(=O)N(COc1cc(=O)n3cccc(OCCN4CCCCC4)c3n1)C2=O,"activity change, negative = cytotoxicity",[20],3.24% [at 15.8 µM] (inactive)
same,activity change,[3],"0.172% [at 15.8 µM, stronger effect = higher value] (inactive)"
same,cytotoxicity increase,[4],19.8% [at 15.8 µM] (inactive)
same,"activity change, negative = cytotoxic",[5],-2.94% [at 15.8 µM] (inactive)
same,"activity change, negative = cytotoxicity",[8],-4.74% [at 15.8 µM] (inactive)
same,cytotoxicity increase,[9],5.59% [at 15.8 µM] (inactive)
same,cytotoxicity,[10],2.15% [at 15.8 µM] (inactive)
same,cytotoxicity increase,[12],-6.14% [at 15.8 µM] (inactive)
same,"activity change, negative = cytotoxic",[13],-16.4% [at 15.8 µM] (inactive)
same,activity change,[16],"2.2% [at 15.8 µM, stronger effect = higher value] (inactive)"
same,"activity change, negative = cytotoxicity",[17],-4.58% [at 15.8 µM] (inactive)
same,cytotoxicity increase,[18],14.9% [at 15.8 µM] (inactive)
same,"activity change, negative = cytotoxicity",[19],-4.33% [at 19 µM] (inactive)
CNC(=O)c1cc(Oc2ccc(NC(=O)Nc3ccc(Cl)c(C(F)(F)F)c3)cc2)ccn1,Potency,[20],3.01 µM (active)
same,Potency,[2],3.01 µM (active)
same,Potency,[3],inactive
same,Potency,[4],inactive
same,Potency,[6],inactive
same,Potency,[8],inactive
same,Potency,[10],inactive
same,Potency,[12],inactive
same,Potency,[14],3.38 µM (active)
same,Potency,[15],4.25 µM (active)
same,Potency,[16],inactive
same,Potency,[17],inactive
same,Potency,[18],inactive
CO[C@H]1C=CO[C@@]2(C)Oc3c(C)c(O)c4c(O)c(cc(O)c4c3C2=O)NC(=O)/C(C)=C\C=C/[C@H](C)[C@H](O)[C@@H](C)[C@@H](O)[C@@H](C)[C@H](OC(C)=O)[C@@H]1C,Potency,[1],inactive
same,max response,[2],-22.2% (inactive)
same,Potency,[3],inactive
same,Potency,[4],inactive
same,Potency,[5],inactive
same,Potency,[6],inactive
same,Potency,[7],inactive
same,Potency,[8],17.5 µM (active)
same,Potency,[9],inactive
same,Potency,[10],inactive
same,Potency,[11],inactive
same,Potency,[12],inactive
same,Potency,[13],inactive
same,Potency,[14],inactive
same,Potency,[16],inactive
same,Potency,[18],inactive
same,Potency,[19],27.5 µM (active)
Clc1ccccc1CN1CCc2sccc2C1,Potency,[1],inactive
same,max response,[2],-22.8% (inactive)
same,Potency,[3],inactive
same,Potency,[4],inactive
same,Potency,[5],inactive
same,Potency,[6],inactive
same,Potency,[7],inactive
same,Potency,[8],inactive
same,Potency,[9],inactive
same,Potency,[10],inactive
same,Potency,[11],inactive
same,Potency,[12],inactive
same,Potency,[13],inactive
same,Potency,[15],inactive
same,Potency,[16],inactive
same,Potency,[17],inactive
same,Potency,[18],inactive
same,Potency,[19],inactive
O=c1cccc[nH]1,Potency,[1],inactive
same,max response,[2],12.2% (inactive)
same,Potency,[3],inactive
same,Potency,[4],inactive
same,Potency,[5],inactive
same,Potency,[6],inactive
same,Potency,[7],inactive
same,Potency,[8],inactive
same,Potency,[9],inactive
same,Potency,[10],inactive
same,Potency,[11],inactive
same,Potency,[12],inactive
same,Potency,[13],inactive
same,Potency,[14],inactive
same,Potency,[15],inactive
same,Potency,[16],inactive
same,Potency,[17],inactive
same,Potency,[19],inactive
CCCCCCOc1cc(C)c(O)c(C)c1C,Potency,[20],14 µM (active)
same,Potency,[2],19.7 µM (active)
same,Potency,[3],44.2 µM (active)
same,Potency,[4],24.8 µM (active)
same,Potency,[6],24.8 µM (active)
same,Potency,[7],24.8 µM (active)
same,Potency,[8],inactive
same,Potency,[9],44.2 µM (active)
same,Potency,[10],inactive
same,Potency,[11],24.8 µM (active)
same,Potency,[14],15.7 µM (active)
same,Potency,[15],14 µM (active)
same,Potency,[16],44.2 µM (active)
same,Potency,[17],inactive
same,Potency,[18],35.1 µM (active)
same,Potency,[19],inactive
CC(=O)OC(OC(C)=O)c1ccc([N+](=O)[O-])o1,Potency,[20],44.4 µM (active)
same,Potency,[2],44.4 µM (active)
same,Potency,[7],49.8 µM (active)
same,Potency,[8],inactive
same,Potency,[10],inactive
same,Potency,[11],55.9 µM (active)
same,Potency,[12],inactive
same,Potency,[14],44.4 µM (active)
same,Potency,[15],39.6 µM (active)
same,Potency,[17],inactive
same,Potency,[18],inactive
same,Potency,[19],55.4 µM (active)
CCOC(=O)N1CCC(=C2c3ccc(Cl)cc3CCc3cccnc32)CC1,Potency,[20],21.9 µM (active) and 8.49 µM (active)
same,Potency,[2],19.5 µM (active) and 16.9 µM (active)
same,Potency,[3],inactive
same,Potency,[4],inactive
same,Potency,[5],inactive
same,Potency,[7],54.9 µM (active)
same,Potency,[8],inactive
same,Potency,[9],inactive
same,Potency,[10],inactive
same,Potency,[12],inactive
same,Potency,[14],21.9 µM (active) and 16.9 µM (active)
same,Potency,[15],21.9 µM (active)
same,Potency,[16],inactive
same,Potency,[17],inactive
same,Potency,[18],inactive
same,Potency,[19],inactive
C/C=C/CO,Potency,[1],inactive
same,max response,[2],8.59% (inactive)
same,Potency,[4],inactive
same,Potency,[5],inactive
same,Potency,[6],inactive
same,Potency,[7],inactive
same,Potency,[8],inactive
same,Potency,[9],inactive
same,Potency,[11],inactive
same,Potency,[13],inactive
same,Potency,[14],inactive
same,Potency,[15],inactive
same,Potency,[16],inactive
same,Potency,[17],inactive
same,Potency,[18],inactive
same,Potency,[19],inactive
